# Screening data deposited in PubChem by The Scripps Research Institute Molecular Screening Center.
# GPR151 ag: human GPR151 activation; Q8TDV0; PathHunter beta-arrestin GPR151 cells, luminescence; activation, % at 11.2 µM; 650,000 tested, 1% active; AID 1508602; in the data active = activation above about 4.9%;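 note: 0% = median of compound wells and 100% = cells with positive control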
# Target sequence (Q8TDV0 whole entry, looked up): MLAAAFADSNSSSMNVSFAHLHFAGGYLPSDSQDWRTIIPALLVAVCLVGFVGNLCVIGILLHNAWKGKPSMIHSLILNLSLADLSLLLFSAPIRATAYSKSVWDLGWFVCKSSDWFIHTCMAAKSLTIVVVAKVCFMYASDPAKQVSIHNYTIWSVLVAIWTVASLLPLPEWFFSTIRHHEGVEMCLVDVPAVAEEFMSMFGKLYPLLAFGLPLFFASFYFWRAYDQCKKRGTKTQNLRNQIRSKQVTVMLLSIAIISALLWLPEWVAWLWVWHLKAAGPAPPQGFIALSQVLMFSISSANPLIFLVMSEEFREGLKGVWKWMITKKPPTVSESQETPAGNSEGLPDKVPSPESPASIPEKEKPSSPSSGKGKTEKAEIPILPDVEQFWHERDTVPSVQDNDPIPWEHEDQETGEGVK
# FBW7 activator: activators of human E3 ligase FBW7. Q969H0. normalized activity (activation), % at 26.1 µM. AlphaScreen FBW7–phospho-cyclin E peptide binding, activator screen. 650,000 tested, 0.13% active; in the data active = normalized activity above about 1.9%;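 note: purified mutant Fbw7 with reduced substrate affinity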
# TEAD-YAP inh: TEAD-YAP interaction inhibition; inhibition, % at 9.12 µM; HEK-TIYL cells, TEAD-Gal4/YAP UAS-luciferase luminescence; 640,000 tested, 1.4% active; in the data active = inhibition above about 32%;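 note: 0% = median of test compound wells and 100% = reference inhibitor wells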
# MITF inh: human MITF inhibition, primary screen; O75030; AlphaScreen MITF homodimerization, bead proximity signal; inhibition, % at 2.6 µM; 650,000 tested, 0.91% active; AID 1259374; in the data active = inhibition above about 50%;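 note: 0% = vehicle wells with protein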
# Starred values were filed as active, the others as inactive; . = no result given. Hits are enriched below; roughly 3.5% of the tested compounds scored in any of these assays.
SMILES,GPR151 ag,FBW7 activator,TEAD-YAP inh,MITF inh
COc1ccccc1N=C/C(C(=O)C(F)(F)F)=C(\O)c1cccs1,-2,1,50*,13
Cc1ccc(-c2cc3c(nn2)-c2ccccc2C3=O)cc1,-4,0,81*,9
O=C(c1sccc1-n1cccc1)N1CCCC1,0,0,12,5
O=C(Nc1ccc(Cl)cn1)c1ccccc1[N+](=O)[O-],0,0,43*,-8
CCC(Oc1ccccc1)C(=O)Nc1sc2c(c1C(N)=O)CCC(C)C2 (configuration not stated),-1,0,-10,-8
Cc1nc2sccn2c(=O)c1S(=O)(=O)N1CCN(C(=O)c2ccco2)CC1,-1,0,-7,-5
COc1ccc(OCC(=O)Nc2ccc3nn(-c4ccc(OC)cc4)nc3c2)cc1,-2,0,-26,7
CCCCC(C)(C)[C@H](O)/C=C/[C@H]1C=CC(=O)[C@@H]1CCCCCCC(=O)O,-1,.,.,12
O=c1c(CN2CCN(Cc3ccc4c(c3)OCO4)CC2)coc2ccccc12,-1,0,57*,42
CCC[n+]1cccc2ccc3cccnc3c21,-1,0,54*,11
CCc1ccc(N2CC(C(=O)NCC(C)(C)CNC(=O)C3CC(=O)N(c4ccc(CC)cc4)C3)CC2=O)cc1 (configuration not stated),-1,4.5*,9,13
CCOc1ccc(N(CC)C(=O)c2noc3c2COc2ccccc2-3)cc1,-1,0,-2,7
Cc1ccc(C)c(C(=O)CCC(=O)NNC(=O)Cc2nc3ccccc3n2C)c1,1,0,9,5
CN(C)c1nc2nonc2nc1Nc1cccc(Cl)c1,2,0,75*,2
CCN(CC)C(=O)CN(c1cccc(C)c1C)S(=O)(=O)c1ccccc1,-1,0,7,10
CSc1nc2ccc(NC(=O)CN3C(=O)c4ccccc4C3=O)cc2s1,0,0,-9,-12
CCOc1cc(CNC(CC)CC)ccc1OC,0,0,3,10
O=[N+]([O-])c1ccc(N/N=C/c2ccc(O)cc2O)c([N+](=O)[O-])c1,1,0,4,-9
O=c1c(O[C@@H]2O[C@H](CO)[C@H](O)[C@H](O)[C@H]2O)c(-c2ccc(O)c(O)c2)oc2cc(O)cc(O)c12,0,0,-7,-9
CCN1/C(=C/C=C/c2sc3c(C)cccc3[n+]2CC)Sc2c(C)cccc21,-1,0,44*,33
CCc1ncn(-c2ccc(Nc3nccc(-c4cccc(N5CCOCC5)c4)n3)cc2)n1,0,0,46*,10
O=C1N[C@@H](Cc2cnc[nH]2)C(=O)N2CCN(C(=O)NCc3ccccc3)C[C@H]12,0,0,11,13
CC(O)C12c3ccccc3C(c3ccccc31)C1C(=O)N(c3ccccc3F)C(=O)C12 (configuration not stated),-1,2.2*,9,4
CCn1c(O)c(C=Nc2ccccc2Cl)sc1=S,0,0,32*,-3
Cn1ncc(-c2ccnc(Nc3ccc(-n4cnc(N5CCOCC5)n4)cc3)c2)c1NC(=O)Cc1ccccc1,1,-1,42*,-2
SMILES,GPR151 ag,FBW7 activator,TEAD-YAP inh,MITF inh
Cc1ccn2cc(-c3ccccc3)nc2c1,-8,1,77*,0
Cc1cc(I)cnc1NC(=O)c1ccccc1[N+](=O)[O-],0,0,58*,7
Cc1sc(NC(=O)c2ccc(S(=O)(=O)N(C)C)cc2)nc1-c1ccccc1,0,0,41*,-2
O=C(O)c1cc(Nc2ccccc2C(=O)O)nc(Nc2ccccc2C(=O)O)n1,2,0,-9,6
CCCC(=O)NC(c1ccc(OC)cc1)c1ccc2cccnc2c1O (configuration not stated),1,-2,72*,50
Cc1ccc(C)c(OCCNCC(C)O)c1Cl (configuration not stated),-1,0,-7,28
CC(C)[C@@H](CO)Nc1ccc2ncc(-c3cccc(Cl)c3)n2n1,0,2.0*,5,-2
O=C(COC(=O)c1ccc2c(c1)C(=O)N(c1cccc(Cl)c1)C2=O)c1ccc([N+](=O)[O-])cc1,0,0,3,1
COc1ccc(OC)c(NC(=O)CNC(=O)c2nn(-c3ccc(OC)c(OC)c3)c(=O)c3ccccc23)c1,0,0,39*,-10
